Experimental data: PubChem BioAssay (NCATS)
Results filed as inconclusive are left out. Values without a mark were called inactive. Activity calls are given as the source filed them. Calls come from the whole dose curve; as a rule, active = well fitted cell-killing curve with a large enough effect; inconclusive = small, poorly fitted or top-dose-only effect; inactive = flat fitted curve, though single readings scatter.

assay: qHTS of pediatric cancer cell lines to identify multiple opportunities for drug repurposing: Primary screen for DAOY cells (AID 1347090); settings: DAOY medulloblastoma viability, CellTiter-Glo luminescence, 48 h; series mostly up to 46 µM; activity change, negative = cytotoxic: at the top concentration; note: nearly all actives have a fitted effect of over 55% in size
Description: Drug repurposing or repositioning has been offered as a strategy for drug development in oncology programs. This approach has special potential for childhood cancers and other rare or orphan diseases, where the expected return on new drug development has been a disincentive to pharmaceuticals.
In this project we exploit the poly-pharmacology of drugs to discover new indications via phenotypic screening of a panel of 19 well-characterized cell lines derived from solid tumors seen in children and adolescents. The goal is to identify approved drugs with previously unrecognized anticancer properties that has the potential to reveal new mechanisms and biological processes involved in carcinogenesis or drug resistance. We employed a titration-based paradigm (quantitative high-throughput screening or qHTS), where all compounds were tested at multiple concentrations for their effect on cell viability. Concentration-response curves (CRCs) were derived directly from the primary screen, and both potency and efficacy values were used to identify compounds with robust bioactivity profiles. We screened the NIH Chemical Genomics Center (NCGC) Pharmaceutical Collection (NPC) and Mechanism Interrogation Plate (MIPE) small molecule collections of approved and investigational compounds against these cell lines; and measured metabolically active cells after 48 hours of compound treatment as a proxy for cell viability.
Assay Submitter: Nathalia J. Martinez, National Center for Advancing Translational Sciences, National Institutes of Health, Rockville, MD, USA; email: natalia.martinez@nih.gov
[1] Shen, M et al. Quantitative high-throughput phenotypic screening of pediatric cancer cell lines identifies multiple opportunities for drug repurposing. Oncotarget 2017 Dec 19;9(4):4758-4772. PMID 29435139.
The cells were obtained from University of North Carolina (UNC), Pediatric Preclinical Testing Program (PPT), and Coriell Institute (CI).
qHTS cell viability assay:
Cells were assayed in growth media at a density of 500-1,000 cells/well. Five microliters of cells were dispensed into 1,536-well, white, solid-bottom, TC-treated plates (Greiner Bio One) using a multidrop dispenser and incubated at 37 degrees C, 5% CO2, under a humidified atmosphere for 5 hours. Twenty-three nanoliters of compounds and controls (neutral control DMSO or positive control bortezomib at final concentration of 2.3 µM) were subsequently transferred by Kalypsys pintool. For primary screens, the MIPE collection was tested at 11-point dilutions (final concentrations range from 0.78 nM to 46 µM) and the NPC collection at 8-point dilutions (final concentrations range from 0.59 nM to 46 µM). Compounds tested in follow-up screens were assayed at 11-point dilutions. Cells were incubated for 48 hours, followed by addition of 3 uL of CellTiter-Glo (Promega). After a 15 min incubation at room temperature, samples were analyzed for luminescence intensity using a ViewLux High-throughput CCD imager equipped with clear filters.
Potency is the fitted concentration of half-maximal effect.

Row | SMILES | activity change, negative = cytotoxic | Potency
1 | CC1(C)SCCN(S(=O)(=O)c2ccc(OCC#CCO)cc2)[C@@H]1C(=O)NO | -14.4% | 
2 | CCOC(=O)C1=C[C@]2(CC)CCCN3CCc4c(n1c1ccccc41)[C@@H]32 |  | inactive
3 | Nc1ccc(S(=O)(=O)Nc2ccnn2-c2ccccc2)cc1 |  | inactive
4 | Clc1cccc(Cl)c1NC1=NCCN1 |  | inactive
5 | O=c1[nH]cnc2[nH]ncc12 |  | inactive
6 | O=C(Nc1cccnc1)N1CCC(Cc2cccc(Oc3ccc(C(F)(F)F)cn3)c2)CC1 |  | 14.8 µM (active)
7 | Cc1ccccc1C(C(=O)NC1CCCC1)N(C(=O)Cn1cnc2ccccc21)c1cccc(F)c1 (stereo not given) | -13.1% | 
8 | Cc1cc(SCc2sc(-c3ccc(C(F)(F)F)cc3)nc2C)ccc1OCC(=O)O | -11.2% | 
9 | O=C(Nc1nc2ccccc2n1CCN1CCOCC1)c1cccc([N+](=O)[O-])c1 |  | 7.43 µM (active)
10 | c1ccc(-c2nn3c(c2-c2ccnc4cc(OCCN5CCOCC5)ccc24)CCC3)nc1 | -18.6% | 
11 | NC(=O)c1cnccn1 |  | inactive
12 | COc1ccc(CC2=NN3C([C@@H](CCc4ccccc4)[C@@H](C)O)=NC(C)C3C(=O)N2)cc1OC (stereo not given in full) | -3.51% | 
13 | N=c1nc(N2CCCCC2)cc(N)n1O | 0.477% | 
14 | CCC(C)n1ncn(-c2ccc(N3CCN(c4ccc(OC[C@H]5CO[C@](Cn6cncn6)(c6ccc(Cl)cc6Cl)O5)cc4)CC3)cc2)c1=O (stereo not given in full) | -14.2% | 
15 | O=NN(CCCl)C(=O)NCCCl |  | inactive
16 | Oc1cccc(-c2nc(N3CCOCC3)c3oc4ncccc4c3n2)c1 |  | 2.15 µM (active)
17 | CN1CCN(CCCN2c3ccccc3Sc3ccc(C(F)(F)F)cc32)CC1 | -14.5% | 
18 | OC(CCN1CCCCC1)(c1ccccc1)C1CC2C=CC1C2 (stereo not given) |  | inactive
19 | C[C@]12CC[C@H](O)CC1=CC[C@@H]1[C@H]2CC[C@]2(C)C(c3cccnc3)=CC[C@H]12 | -8.57% [at 16.1 µM] | 
20 | Cn1c(=O)c(F)c(Nc2ccc(I)cc2F)c2c(=O)n(C[C@@H](O)CO)cnc21 |  | 18.7 µM (active)

Row | SMILES | activity change, negative = cytotoxic | Potency
21 | Cc1ccc(N(CC2=NCCN2)c2cccc(O)c2)cc1 |  | inactive
22 | CC(C)(C)NCC(O)c1ccc(O)c(CO)c1 (stereo not given) |  | inactive
23 | O=C(O)COCCN1CCN(C(c2ccccc2)c2ccc(Cl)cc2)CC1 (stereo not given) |  | inactive
24 | NC(=O)c1ccc(I)c([N+](=O)[O-])c1 | 19.2% | 
25 | N[C@@H]1CONC1=O |  | inactive
26 | O=C(C1CC1)N1CC[C@@H](Cn2c(-c3ccc(-c4ccc5occc5c4)cc3)nc3cnccc32)C1 | -2.7% | 
27 | NC[C@H](O)c1ccc(O)c(O)c1 |  | inactive
28 | Nc1nc2ccc(OC(F)(F)F)cc2s1 |  | inactive
29 | CCCC(CCC)C(=O)O | 0.263% | 
30 | Cc1c(CN2CCN(C(=O)C(C)C)CC2)sc2c(N3CCOCC3)nc(-c3cnc(N)nc3)nc12 |  | 0.469 µM (active)
31 | COc1nc(-c2ccc3c(c2)OCO3)n(-c2ccc(NC(=O)CSc3ccccc3)cc2)n1 | -4.23% | 
32 | COc1ccc([C@@H]2CC(=O)c3c(O)cc(O[C@@H]4O[C@H](CO[C@@H]5O[C@@H](C)[C@H](O)[C@@H](O)[C@@H]5O)[C@@H](O)[C@H](O)[C@@H]4O)cc3O2)cc1O | -0.362% | 
33 | CNCc1ccc(-c2[nH]c3cc(F)cc4c3c2CCNC4=O)cc1 | -6.52% | 
34 | CNC(=O)c1ccc(N2C(=S)N(c3ccc(C#N)c(C(F)(F)F)c3)C(=O)C2(C)C)cc1F | -6.97% | 
35 | OCCn1cc(-c2cnc3nnn(Cc4ccc5ncccc5c4)c3n2)cn1 | -15.9% | 
36 | Nc1nc2c(ncn2COCCO)c(=O)[nH]1 |  | inactive
37 | O=C1[C@H](Cc2ccc(O)cc2)N2C(=O)CCN(C(=O)NCc3ccccc3)[C@H]2CN1Cc1cccc2ccccc12 |  | 14.8 µM (active)
38 | CC(C)(N)C(=O)N[C@H](COCc1ccccc1)C(=O)N1CCC2(CC1)CN(S(C)(=O)=O)c1ccccc12 | -17.7% | 
39 | Nc1nc2[nH]cc(CCc3ccc(C(=O)N[C@@H](CCC(=O)O)C(=O)O)cc3)c2c(=O)[nH]1 | -23.6% | 
40 | CNC[C@H](O)c1cccc(O)c1 |  | inactive
